Test results published in article PMC11062922 (Nature Chemical Biology, 2023).
Where two headings read alike, the source gives them in different places.

Experiments:
Set-up in all cases: species or system human, MV4-11 + K-562 + COLO205 + SK-N-BE2 + OVCAR-8
CSNK1A1 = conditions: read-out: apparent Kd; compound concentrations: 100 nM and 1000 nM (sheet 'Samples'), CATDS: 9.6046167396209803E-2; n = 1
CSNK1D = conditions: read-out: apparent Kd, n = 1
CSNK1E = conditions: read-out: apparent Kd, n = 1
MAPK11 = conditions: read-out: apparent Kd; compound concentrations: 100 nM and 1000 nM (sheet 'Samples'), CATDS: 9.0675457178051394E-2; n = 1
MAPK14 = conditions: read-out: apparent Kd, n = 1
MAPKAPK2 = conditions: read-out: apparent Kd, n = 1
RIPK2 = conditions: read-out: apparent Kd; compound concentrations: 100 nM and 1000 nM (sheet 'Samples'), CATDS: 0.10111059470888201; n = 1
CLK1 = conditions: read-out: apparent Kd, n = 1
CLK4 = conditions: read-out: apparent Kd, n = 1
GSK3A = conditions: read-out: apparent Kd, n = 1
GSK3B = conditions: read-out: apparent Kd, n = 1
FER = conditions: read-out: apparent Kd; compound concentrations: 100 nM and 1000 nM (sheet 'Samples'), CATDS: 0.14947425083021301; n = 1
IGF1R = conditions: read-out: apparent Kd; compound concentrations: 100 nM and 1000 nM (sheet 'Samples'), CATDS: 0.12946189122978499; n = 1
INSR = conditions: read-out: apparent Kd; compound concentrations: 100 nM and 1000 nM (sheet 'Samples'), CATDS: 0.154401741124819; n = 1
PLK1 = conditions: read-out: apparent Kd; compound concentrations: 100 nM and 1000 nM (sheet 'Samples'), CATDS: 0.14661258796571799; n = 1
COX5A = conditions: read-out: apparent Kd; compound concentrations: 100 nM and 1000 nM (sheet 'Samples'), CATDS: 4.9189359622159999E-2; n = 1
DCTPP1 = conditions: read-out: apparent Kd; compound concentrations: 100 nM and 1000 nM (sheet 'Samples'), CATDS: 4.6014352292288702E-2; n = 1
DJA1 = system: T1, DJA1; conditions: read-out: apparent Kd; compound concentrations: 100 nM and 1000 nM (sheet 'Samples'), CATDS: 4.4193252056285201E-2; n = 1
T1 construct: gene DNAJA1

ICK = conditions: read-out: apparent Kd; compound concentrations: 100 nM and 1000 nM (sheet 'Samples'), CATDS: 5.6669342720563003E-2; n = 1
IRAK4 = conditions: read-out: apparent Kd; compound concentrations: 100 nM and 1000 nM (sheet 'Samples'), CATDS: 4.1120656288718103E-2; n = 1
NQO2 = conditions: read-out: apparent Kd; compound concentrations: 100 nM and 1000 nM (sheet 'Samples'), CATDS: 4.4133222473916003E-2; n = 1
PDXK = conditions: read-out: apparent Kd; compound concentrations: 100 nM and 1000 nM (sheet 'Samples'), CATDS: 4.47093082107951E-2; n = 1
PKM = conditions: read-out: apparent Kd; compound concentrations: 100 nM and 1000 nM (sheet 'Samples'), CATDS: 4.24178727539107E-2; n = 1
PRKCA = conditions: read-out: apparent Kd; compound concentrations: 100 nM and 1000 nM (sheet 'Samples'), CATDS: 0.16671093509257301; n = 1
PRKCB = conditions: read-out: apparent Kd; compound concentrations: 100 nM and 1000 nM (sheet 'Samples'), CATDS: 0.103401892254312; n = 1
PRKCD = conditions: read-out: apparent Kd; compound concentrations: 100 nM and 1000 nM (sheet 'Samples'), CATDS: 0.14677324190073199; n = 1
PRKCQ = conditions: read-out: apparent Kd; compound concentrations: 100 nM and 1000 nM (sheet 'Samples'), CATDS: 5.3878720766830299E-2; n = 1
RPS6KA3 = conditions: read-out: apparent Kd; compound concentrations: 100 nM and 1000 nM (sheet 'Samples'), CATDS: 4.20026996356445E-2; n = 1
RPS6KA6 = conditions: read-out: apparent Kd; compound concentrations: 100 nM and 1000 nM (sheet 'Samples'), CATDS: 0.184421750918566; n = 1
RPS6KB1 = conditions: read-out: apparent Kd; compound concentrations: 100 nM and 1000 nM (sheet 'Samples'), CATDS: 4.3958496024185799E-2; n = 1
[1] = compound concentrations:100 nM and 1000 nM (sheet 'Samples')

SMILES: CC1(C)CC(n2cnc(-c3ccc(F)cc3)c2-c2ccnc(N)n2)CC(C)(C)N1 [SB-221466]
- potency estimated from few doses (CSNK1A1): 0.694 µM
- potency estimated from few doses (CSNK1D; compound concentrations: 100 nM and 1000 nM (sheet 'Samples'), CATDS: 0.25228114630202902): 0.0376 µM
- potency estimated from few doses (CSNK1E; compound concentrations: 100 nM and 1000 nM (sheet 'Samples'), CATDS: 0.19281480161649001): 0.0654 µM
- potency estimated from few doses (MAPK11): 0.958 µM
- potency estimated from few doses (MAPK14; compound concentrations: 100 nM and 1000 nM (sheet 'Samples'), CATDS: 0.38213111916194098): 0.0188 µM
- potency estimated from few doses (MAPKAPK2; compound concentrations: 100 nM and 1000 nM (sheet 'Samples'), CATDS: 0.16941172485113901): 0.0896 µM
- potency estimated from few doses (RIPK2): 0.537 µM

SMILES: COc1ccc(CSc2nnc(-c3ccc4ncsc4c3)o2)cc1C(F)(F)F [TPKI-91]
- potency estimated from few doses (CLK1; [1]): 0.549 µM
- potency estimated from few doses (CLK4; [1]): 0.599 µM
- potency estimated from few doses (GSK3A; [1]): 0.131 µM
- potency estimated from few doses (GSK3B; [1]): 0.0725 µM

SMILES: N#Cc1ccc(Oc2nccc(-c3c(-c4ccc(F)cc4)ncn3C3CCNCC3)n2)cc1 [SB-242721]
- potency estimated from few doses (CSNK1D; [1]): 0.71 µM
- potency estimated from few doses (CSNK1E; [1]): 1.74 µM
- potency estimated from few doses (MAPK14; [1]): 0.844 µM
- potency estimated from few doses (MAPKAPK2; [1]): 0.496 µM

SMILES: CNC(=O)c1ncccc1Nc1nc(Nc2cc3c(cc2OC)CCCN3C(=O)CN(C)C)nc2[nH]ccc12 [GSK2220400A]
- potency estimated from few doses (CLK1; compound concentrations: 100 nM and 1000 nM (sheet 'Samples'), CATDS: 0.27992821641946602): 0.321 µM
- potency estimated from few doses (CLK4; compound concentrations: 100 nM and 1000 nM (sheet 'Samples'), CATDS: 0.21204627821104199): 0.504 µM
- potency estimated from few doses (FER): 1.02 µM
- potency estimated from few doses (IGF1R): 1.5 µM
- potency estimated from few doses (INSR): 0.949 µM
- potency estimated from few doses (PLK1): 1.07 µM

SMILES: CNCCCn1cc(C2=C(c3cn(C)c4ccccc34)C(=O)NC2=O)c2ccccc21.Cl [RO0318044-001]
- potency estimated from few doses (COX5A): 0.925 µM
- potency estimated from few doses (DCTPP1): 1.15 µM
- potency estimated from few doses (DJA1): 1.33 µM
- potency estimated from few doses (GSK3A; compound concentrations: 100 nM and 1000 nM (sheet 'Samples'), CATDS: 0.122036106459496): 0.114 µM
- potency estimated from few doses (GSK3B; compound concentrations: 100 nM and 1000 nM (sheet 'Samples'), CATDS: 7.9816759037496299E-2): 0.263 µM
- potency estimated from few doses (ICK): 0.61 µM
- potency estimated from few doses (IRAK4): 1.75 µM
- potency estimated from few doses (NQO2): 1.33 µM
- potency estimated from few doses (PDXK): 1.27 µM
- potency estimated from few doses (PKM): 1.55 µM
- potency estimated from few doses (PRKCA): 0.0678 µM
- potency estimated from few doses (PRKCB): 0.154 µM
- potency estimated from few doses (PRKCD): 0.083 µM
- potency estimated from few doses (PRKCQ): 0.703 µM
- potency estimated from few doses (RPS6KA3): 1.61 µM
- potency estimated from few doses (RPS6KA6): 0.0582 µM
- potency estimated from few doses (RPS6KB1): 1.35 µM
